Out of some 2,100 compounds screened, about 590 (28%) were called active. Inconclusive results (about 42%) are left out. This is one part of the list. Unmarked numbers belong to inactive results. Calls come from the whole dose curve; as a rule, active = well fitted inhibition curve with a large enough effect; inconclusive = small, poorly fitted or top-dose-only effect; inactive = flat fitted curve, though single readings scatter.
These compounds were tested against DNA dC->dU-editing enzyme APOBEC-3F (Homo sapiens) (UniProt Q8IUX4) (assay: qHTS for inhibitors of Vif-A3F interactions: Cherry picks). Details: HeLa A3F-eYFP + Vif (tagged APOBEC3F with the HIV-1 protein that degrades it), eYFP fluorescence, 24 h.
Chain of DNA dC->dU-editing enzyme APOBEC-3F (Homo sapiens) (Q8IUX4 whole entry, looked up): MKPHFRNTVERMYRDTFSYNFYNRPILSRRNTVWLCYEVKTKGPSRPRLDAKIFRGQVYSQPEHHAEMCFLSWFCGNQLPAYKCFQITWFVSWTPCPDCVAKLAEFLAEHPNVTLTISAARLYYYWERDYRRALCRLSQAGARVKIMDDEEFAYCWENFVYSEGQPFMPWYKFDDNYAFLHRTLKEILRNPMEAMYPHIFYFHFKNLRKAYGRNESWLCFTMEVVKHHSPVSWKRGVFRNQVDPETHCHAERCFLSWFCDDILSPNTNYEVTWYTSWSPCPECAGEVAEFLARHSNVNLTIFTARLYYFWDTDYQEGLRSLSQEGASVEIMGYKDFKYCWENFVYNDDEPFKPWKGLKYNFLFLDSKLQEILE
Summary of the method: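 Read-out: yellow fluorescence (ex 488 nm, em 500-530 nm) by laser-scanning cytometer after 24 h compound exposure, several concentrations, at 37 deg C. Cells: HeLa line stably co-expressing Vif and C-terminally eYFP-tagged A3F; MG132 served as positive control.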
With `COC(=O)[C@@H]1Cc2c([nH]c3ccccc23)C(C)(C)N1C(=O)CCl` the max response was -14.3%.
In the case of `CC(=O)N1CCc2nc3sc(C(=O)c4ccc(F)cc4)c(N)c3c(C(F)(F)F)c2C1`, the Potency is reported as 20.6 µM (active).
With `COc1cc(/C=C(\C#N)c2nc3ccccc3[nH]2)ccc1OCc1ccccc1F` the Potency was 18.4 µM (active).
`Cn1nnc2c[n+](CC(=O)c3ccc(Cl)cc3)cc(Br)c21` was tested, and the Potency was 17.7 µM (active).
`CC(=O)Oc1ccc(N2C(=O)c3cccc4c([N+](=O)[O-])ccc(c34)C2=O)cc1` gave a max response of -15.1%.
Work on `CN1/C(=C\C=C2/SC(=S)N(CC(=O)O)C2=O)C(C)(C)c2ccccc21` yielded a max response of -6.86%.
For `CCN(CC)c1ccc(/C=C2\C(=N)N3N=C(CC(=O)N4CCOCC4)SC3=NC2=O)cc1`, the Potency was 0.396 µM (active).
For `Cc1ccc(O)c(Nc2c3ccccc3nc3ccccc23)c1`, the max response was -0.294%.
`Cc1cccc(OCCOc2ccccc2C=C(C#N)C#N)c1` was tested, and the max response was -24.6%.
Work on `CCC(C)Sc1ccc(-c2nc3cc(C)ccn3c2NC2CCCCC2)cc1` (stereo not drawn) yielded a max response of -4.06%.
Compound `Cc1ccc2oc(/N=C(\N)NC(=O)C(C)(C)C)nc2c1` has a max response of -3.74%.
For `CC(C)OC(=O)c1cc(C(=O)c2cc(F)ccc2O)coc1=N`, the Potency was 23.1 µM (active).
`COc1cc(N2CCCC2)c(OC)cc1/C=C1/NC(=S)NC1=O` was tested, and the Potency was 3.53 µM (active).
Work on `CCN1CCc2c(sc(-n3cccc3)c2C(C)NC(=O)Nc2ccc(C(=O)OC)cc2)C1` (stereo not drawn) yielded a max response of 0.47%.
`COc1cccc(CNCCSc2nnnn2C)c1OCc1ccc(F)cc1` showed a max response of -0.625%.
`N#CCSc1ccccc1NC(=O)CN1C(=O)NC(CCc2ccccc2)C1=O` (stereo not drawn) showed a max response of -19.2%.
In the case of `CCN(CC)S(=O)(=O)c1cc([N+](=O)[O-])ccc1N=Nc1c(O)[nH]c2ccccc12`, the Potency is reported as 16.4 µM (active).
With `Cc1ccc(-c2cc(NC=O)c3ncc(-c4cnn(C)c4)n3c2)cc1` the Potency was 7.9 µM (active).
For `CC[n+]1cc(C)ccc1/C=C/c1ccc(N(C)C)cc1`, the Potency was 8.86 µM (active).
`O=C(CCCCl)Oc1ccc2cc(-c3ccc4ccccc4n3)c(=O)oc2c1` gave a max response of 3.21%.
In the case of `CCc1ccc2nc(SCC(=O)Nc3ccccc3N3CCOCC3)c(C#N)cc2c1`, the Potency is reported as 1.46 µM (active).
In the case of `COc1ccccc1OCC(=O)N/N=C/C=C/c1ccc([N+](=O)[O-])o1`, the Potency is reported as 10.3 µM (active).
With `CN(Cc1cnn(Cc2ccccc2)c1)C(=O)c1cccc(S(=O)(=O)N2CCOCC2)c1` the max response was -22%.
In the case of `COc1ccc(NC(=O)CSc2ccc3c4c(cccc24)C(=O)c2ccccc2-3)cc1`, the Potency is reported as 8.2 µM (active).
With `COc1ccccc1CNC(=O)c1ccc2nc3[nH]c4ccccc4c3nc2c1` the max response was -25.8%.
For `Cc1ccc(N2C(=O)c3cccc4c(N5CCN(C)CC5)ccc(c34)C2=O)c2cccnc12`, the Potency was 17.7 µM (active).
Compound `N#Cc1c(Nc2ccccc2)[n+]([O-])c2ccc(Cl)cc2[n+]1[O-]` has a max response of -2.22%.
Compound `Oc1ccc(C=NNC(=S)Nc2ccc(F)cc2)c(O)c1` has a max response of -2.9%.
`S=C(NN=Cc1ccccn1)Nc1ccccn1` was tested, and the max response was 1.89%.
For `Clc1ccc(/C=N/NC2=Nc3cccc4cccc2c34)cc1`, the Potency was 14.6 µM (active).
With `Cc1csc(NC(=O)CCC(=O)N(CC(=O)NC2CCCC2)Cc2ccccc2)n1` the max response was 0.176%.
For `CCS(=O)(=O)N1N=C(c2ccc(C)cc2)CC1c1cc2ccc(OC)cc2nc1Cl` (stereo not drawn), the max response was -11.9%.
For `COc1ccc(C2CC(c3ccncc3)=NN2c2ccc(S(N)(=O)=O)cc2)cc1` (stereo not drawn), the Potency was 16.4 µM (active).
With `Cc1ccc2c(/C=C/c3c[nH]c4ccccc34)ccnc2c1C` the Potency was 14.6 µM (active).
With `C(=C\c1c[nH]c2ccccc12)/c1nccc2ccccc12` the Potency was 10.3 µM (active).
With `C(=Cc1c[nH]c2ccccc12)c1nccc2ccccc12` the Potency was 20.6 µM (active).
For `c1ccc2c(c1)nc(N1CCOCC1)c1nnnn12`, the max response was -7.94%.
For `COC(=O)c1sc(NC(=O)c2ccc([N+](=O)[O-])o2)c(C#N)c1C`, the max response was -29.9%.
Work on `O=C(Nc1ncccn1)c1ccc([N+](=O)[O-])o1` yielded a max response of -18.8%.
`CCOC(=O)CCc1ccc(NC(=O)/C=C/c2ccc([N+](=O)[O-])o2)cc1` was tested, and the Potency was 8.2 µM (active).
In the case of `N#CCc1ccc(NC(=O)/C=C/c2ccc([N+](=O)[O-])o2)cc1`, the Potency is reported as 4.11 µM (active).
`O=[N+]([O-])c1ccccc1C=NNC(=S)NN=Cc1ccccc1[N+](=O)[O-]` showed a max response of -27.9%.
`O=C1C(=Cc2ccccc2[N+](=O)[O-])Cc2ccccc21` was tested, and the Potency was 18.4 µM (active).
In the case of `Nc1ccccc1C=C1Cc2ccccc2C1=O`, the Potency is reported as 11.6 µM (active).
With `CCN1C/C(=C/c2cccc([N+](=O)[O-])c2)C(=O)/C(=C/c2cccc([N+](=O)[O-])c2)C1` the max response was -17.2%.
Compound `CC(NC(=S)Nc1cccc(C(F)(F)F)c1)C(C)(C)C` (stereo not drawn) has a max response of 1.09%.
With `Cc1[nH][nH]c(=O)c1C(c1c(C)[nH][nH]c1=O)c1cn(Cc2ccccc2Cl)c2ccccc12` the max response was -24.8%.
With `COc1cc(/C=C(\C#N)c2nc3ccc(C)cc3[nH]2)ccc1OC(C)C` the Potency was 20.6 µM (active).
For `Cc1ccc2nc(/C(C#N)=C/c3ccc(O)c(O)c3)[nH]c2c1`, the Potency was 15.8 µM (active).
Work on `C=CCNC(=S)N/N=C/c1ccc(C)cc1C` yielded a max response of -2.08%.
Work on `CCN(CC)c1ccc(NC(=O)c2ccc(=O)[nH]c2)cc1S(=O)(=O)Nc1ccccc1OC` yielded a max response of -20.2%.
For `Cc1[nH]c2ccccc2c1/C=N/Nc1ccc([N+](=O)[O-])cc1`, the Potency was 18.4 µM (active).
With `O=[N+]([O-])c1ccc(N/N=C/c2c[nH]c3ccccc23)cc1` the Potency was 14.6 µM (active).
In the case of `COc1ccccc1NS(=O)(=O)c1cc([N+](=O)[O-])ccc1N/N=C/c1c[nH]c2ccccc12`, the Potency is reported as 13 µM (active).
`O=C(N/N=C/c1c[nH]c2ccccc12)C1COc2ccccc2O1` (stereo not drawn) was tested, and the max response was 4.43%.
For `COc1ccccc1NS(=O)(=O)c1cc([N+](=O)[O-])ccc1N/N=C/c1c(C)[nH]c2ccccc12`, the Potency was 1.98 µM (active).
`COc1ccc(/C=C(/C(=O)c2cccs2)N2C=CC=CC2=C(C#N)C#N)cc1` showed a max response of -25.3%.
For `O=C(N/N=C/c1ccc([N+](=O)[O-])o1)c1cc2c(ccc3ccccc32)o1`, the Potency was 9.2 µM (active).
Compound `O=C(N=c1ccn(-c2nc3ccccc3nc2NS(=O)(=O)c2ccccc2)cc1)c1cccs1` has a max response of -18.4%.
`COc1ccc(-c2nc3c4ccccc4ccn3c2Cc2ccsc2)cc1OC` was tested, and the max response was -2.92%.
Work on `Cc1cc(C)cc(Oc2nc(C(F)(F)F)nc3ccccc23)c1` yielded a max response of -26.3%.
`CCOC(=O)c1cc(-c2ccccc2)sc1NC(=S)Nc1cc(C)ccn1` was tested, and the Potency was 8.2 µM (active).
With `COc1ccc(C(=O)NC2CCCc3ccccc32)cc1[N+](=O)[O-]` (stereo not drawn) the max response was -23.5%.
In the case of `COc1cccc(NC(=O)c2sc3nc(C)c(C(=O)Nc4ccc(C)cc4C)c(-c4ccco4)c3c2N)c1`, the max response is reported as -5.66%.
With `Cc1cc(N(C)C)c(C)cc1/C=C/c1ccnc2ccccc12` the Potency was 18.4 µM (active).
In the case of `COc1ccc(-c2nc3cnccn3c2NC2CCCCC2)cc1-c1cccc(Cl)c1`, the max response is reported as -28.6%.
`N=C1S/C(=C\c2ccc(-c3cccc(Cl)c3)o2)C(=O)N1c1nccs1` was tested, and the Potency was 18.4 µM (active).
In the case of `CCCN1C(=O)/C(=C\C=C2\N(CC)c3ccccc3C2(C)C)SC1=S`, the Potency is reported as 2.06 µM (active).
`Cc1ccc(Nc2nc(-c3cccnc3)nc3ccccc23)cc1` was tested, and the max response was -12.4%.
In the case of `COc1ccc2c(c1)N(C)/C(=C/c1cccc[n+]1C)S2`, the Potency is reported as 7.04 µM (active).
For `CC(C)(C)C(=O)/C(=C/c1ccc(Cl)cc1)n1cncn1`, the max response was -2.57%.
In the case of `CCOc1cc(Br)cc(/C=C2\SC(=Nc3ccccc3)NC2=O)c1O`, the max response is reported as -27.7%.
In the case of `Nc1ccccc1/C=C/c1ccnc2ccccc12`, the Potency is reported as 23.1 µM (active).
Work on `CCOC(=O)c1c(C)oc2ccc(N(C(=O)c3ccncc3)S(=O)(=O)c3ccc(Br)cc3)cc12` yielded a max response of -14.4%.
`CCNC(=S)N/N=C(\C)c1ccc(N2CCOCC2)cc1` showed a max response of -0.726%.
`CC(=O)c1cccc(-c2ccnc3c2CC(C(=O)Nc2ccc(Cl)cc2)O3)c1` (stereo not drawn) showed a max response of -28.2%.
For `CCc1ccc(C2=NN(S(C)(=O)=O)C(c3cccs3)C2)cc1` (stereo not drawn), the Potency was 15.8 µM (active).
`CCC(=Nc1ccccc1O)C1=C(O)CC(c2ccccc2)CC1=O` (stereo not drawn) showed a max response of -8%.
In the case of `O=C(NCCc1ccccc1Cl)c1ccc(Cn2c(=O)c3cccn3c3cccnc32)cc1`, the Potency is reported as 20.6 µM (active).
`CN(C)c1ccc(C=Cc2nccc3ccccc23)cc1` was tested, and the Potency was 11.2 µM (active).
In the case of `Cc1cccc(C(=O)NC(=S)N2CCc3ccccc3C2)c1`, the max response is reported as 0.715%.
With `Cc1sc(-c2cc3c([nH]c2=O)CC(c2ccccc2)CC3=O)nc1-c1ccc(Cl)cc1` (stereo not drawn) the Potency was 1.84 µM (active).
In the case of `COc1ccc(/C=c2\s/c(=C/C(=O)c3ccc(C)cc3)[nH]c2=O)c(OC)c1`, the Potency is reported as 18.4 µM (active).
Compound `Cc1ccc(Cc2c(C3CCCCC3)nc3ccc(C)cn23)cc1` has a max response of -5.74%.
`CCCCN(C(=O)c1ccc([N+](=O)[O-])s1)c1c(N)n(CCCC)c(=O)[nH]c1=O` showed a max response of 3.55%.
`O=C1/C(=C/c2ccc(N3CCCC3)cc2)NC(=S)N1C1CC1` was tested, and the Potency was 5.17 µM (active).
`O=C(NCc1ccccc1C(F)(F)F)c1cccc2c1C(=O)c1ccc(N3CCC(N4CCCCC4)CC3)cc1S2(=O)=O` was tested, and the Potency was 16.4 µM (active).
Work on `Cc1cc(-c2ccccc2)nc(N/N=C/c2ccccc2F)n1` yielded a max response of -4.11%.

Reference: PubChem BioAssay AID651814 (National Center for Advancing Translational Sciences (NCATS), 2012)
Note: nearly all actives have a fitted effect of over 70% in size.
Potency is the fitted concentration of half-maximal effect.
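Throughout, for max response: % of control where 0% means no effect; active compounds raise eYFP fluorescence by blocking Vif-driven A3F loss.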
